Test [1] is described as follows: compounds altering circadian rhythm period length – cell-based, LOPAC library, luminescence reporter (AID 2774).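 Further: values are relative to mean of DMSO wells on each plate.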 The following applies: circadian reporter cells, at 7 µM, actives lie on both sides.
The nature of test [2]: compounds altering viability of human ES cells (AID 493140).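 Further: cells exposed to compounds for four days before counting.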 As to conditions: human embryonic stem cell survival screen; stronger effect = higher value.
In test [3] the test system is Hepatitis C virus NS3 helicase. In words: blockers of NS3h binding to ssDNA – biochemical, fluorescence polarization, LOPAC1280 library, primary screen (AID 687035; in the data active means inhibition above about 37%). As to conditions: Purified HCV NS3 helicase, Cy5-dT15 ssDNA binding fluorescence polarization; stronger effect = higher value; concentration not given here. In general terms: Fluorescence polarisation rises when a labelled molecule tumbles more slowly, as on binding a larger partner.

The nature of test [4]: viability loss with induced miR-34 in A549 – imaging, A549 dox-inducible miR-34, nuclei and caspase counts, primary screen (AID 1347080;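 active means compounds whose cell count with miR-34 switched on is under 0.7 times the count with it off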). The following applies: A549 miR-34 inducible, Hoechst nuclei count, 48 h.
A short description of test [5]: blockers of cellular phospholipid synthesis – cell-based, LOPAC library, screen 4, primary screen (AID 1347384). The following applies: animal cells, phospholipid biosynthesis inhibition screen; at 10 µM.
A short description of test [6]: galactose survival enhancers in mitochondrial complex I cybrids – cell-based, galactose medium, ATP luminescence, primary screen (AID 1645843;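 active means z-score of at least 1.8 in each of two replicates, scored against plate mean and spread of sample wells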;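 further: positive z means more ATP and so rescue of galactose-driven cybrid death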). As to conditions: complex I mutant cybrid cells, 72 h, stronger effect = higher value.
A short description of test [7]: compounds altering Cy5-DNA-NS3h complex signal – biochemical, LOPAC1280, artefact control for HCV NS3 helicase inhibitor project (AID 687037). The following applies: Cy5-DNA-NS3h complex fluorescence interference counterscreen. On the technique in general: The purpose of a counterscreen is to sort out artefacts and off-target activity.
Test [8] relates to Aerobactin synthetase IucA (Klebsiella pneumoniae). In words: inhibition of K. pneumoniae IucA enzyme – biochemical, Tocris library, absorbance (AID 1345561).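 Further: 100% = enzyme without compound and 0% = no enzyme.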 As to conditions: purified IucA enzyme assay, absorbance (OD) read-out; stronger effect = lower value;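 tested at 8 µM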.
Test [9] concerns the target ATP-dependent translocase ABCB1 (Homo sapiens) (UniProt P08183). The test can be described thus: P-glycoprotein substrate transport blockade – cell-based (AID 377; in the data active means fluorescence slope change above about 50%). The following applies: MDR1-expressing cells, fluorescent substrate accumulation slope; stronger effect = higher value; concentration not given here.
Test [10] in a line: P. berghei load reduction in hepatocytes – cell-based, HepG2, luciferase luminescence, HepG2 viability, primary screen (AID 624349; in the data active means parasite load remaining mostly below about 12%, no sharp cut-off; inactive means mostly above about 10%;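 further: 100% = mean of DMSO negative control wells on the same plate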). The following applies: P. berghei liver stage in HepG2, luciferase luminescence, concentration not given here; parasite load remaining: stronger effect = lower value; viability: measured here: HepG2 viability without parasites.
The nature of test [11]: MELAS cybrid and Rieske KO viability enhancers – cell-based, MELAS cybrids, Rieske KO mouse fibroblasts, CellTiter-Glo, primary screen (AID 1508586;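 active means mean z-score across replicates of 1.96 or higher in either the MELAS or the Rieske mutant cell line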;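 further: z relative to plate mean and SD of compound and empty wells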). As to conditions: low glucose. Background: In ATP-based viability assays light output follows the ATP content of the culture.
For test [12], the target named is NAD(+) hydrolase SARM1 (Homo sapiens) (UniProt Q6SZW1). In words: blocking NAD cleavage by SARM1 SAM-TIR – cell lysate, NAD-Glo luminescence (AID 1508614;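 active means compound whose remaining NAD level is above about 45 nM, limit read from the data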). As to conditions: SAM-TIR HEK293T lysate NADase, at 1 µM, stronger effect = higher value.
The target of test [13] is Mitogen-activated protein kinase 7 (Homo sapiens) (UniProt Q13164). In words: Gal4-ERK5 driven luciferase induction – cell-based, HTS, primary screen (AID 1508626;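 active means luciferase signal above three times the same-plate solvent-only control wells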;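 further: luciferase driven by Gal4-ERK5 fusion binding five Gal4 sites before minimal TATA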). The following applies: HeLa Gal4-ERK5 transactivation, 18 h, at 5 µM, stronger effect = higher value.
Test [14] is described as follows: chitosan synthesis blockers in C. neoformans – flow cytometry, Cibacron Brilliant Red staining (AID 1347148).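 Further: compound exposure lasted three days at 37 degrees C.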 The following applies: Cryptococcus neoformans chitosan, stronger effect = lower value; at 10 µM unless noted.
The nature of test [15]: liver-stage malaria parasite load reduction – cell-based, known kinase inhibitor set, luminescence, hepatoma host viability (AID 624392).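 Further: infected cells incubated roughly two days before readout.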 As to conditions: Plasmodium liver stage in hepatoma cells, luciferase luminescence, concentration not given here; liver cell % of control: measured here: host liver cell viability; parasite % of control: stronger effect = lower value.
The mark [16] stands for this setting: measured here: total cells with miR-34 induction, stronger effect = lower value.
The mark [17] stands for this setting: measured here: total cells without miR-34 induction.
Setting [18] is: stronger effect = lower value, cell number ratio, induced over uninduced.
The mark [19] stands for this setting: measured here: relative caspase fold change +Dox/-Dox.
The mark [20] stands for this setting: MELAS cybrid survival, CellTiter-Glo 48 h, stronger effect = higher value.
The mark [21] stands for this setting: Rieske KO mouse fibroblast survival, CellTiter-Glo 72 h.

Structures are written as SMILES. Where “and” joins values, the source holds several entries; their conditions need not be identical. Equal entries are not always repeated. Results filed as inconclusive are left out. Calls of active or inactive are those of the source. Unless noted, how the calls were made is not given here.

Sequence of ATP-dependent translocase ABCB1 (Homo sapiens) (P08183 whole entry, looked up): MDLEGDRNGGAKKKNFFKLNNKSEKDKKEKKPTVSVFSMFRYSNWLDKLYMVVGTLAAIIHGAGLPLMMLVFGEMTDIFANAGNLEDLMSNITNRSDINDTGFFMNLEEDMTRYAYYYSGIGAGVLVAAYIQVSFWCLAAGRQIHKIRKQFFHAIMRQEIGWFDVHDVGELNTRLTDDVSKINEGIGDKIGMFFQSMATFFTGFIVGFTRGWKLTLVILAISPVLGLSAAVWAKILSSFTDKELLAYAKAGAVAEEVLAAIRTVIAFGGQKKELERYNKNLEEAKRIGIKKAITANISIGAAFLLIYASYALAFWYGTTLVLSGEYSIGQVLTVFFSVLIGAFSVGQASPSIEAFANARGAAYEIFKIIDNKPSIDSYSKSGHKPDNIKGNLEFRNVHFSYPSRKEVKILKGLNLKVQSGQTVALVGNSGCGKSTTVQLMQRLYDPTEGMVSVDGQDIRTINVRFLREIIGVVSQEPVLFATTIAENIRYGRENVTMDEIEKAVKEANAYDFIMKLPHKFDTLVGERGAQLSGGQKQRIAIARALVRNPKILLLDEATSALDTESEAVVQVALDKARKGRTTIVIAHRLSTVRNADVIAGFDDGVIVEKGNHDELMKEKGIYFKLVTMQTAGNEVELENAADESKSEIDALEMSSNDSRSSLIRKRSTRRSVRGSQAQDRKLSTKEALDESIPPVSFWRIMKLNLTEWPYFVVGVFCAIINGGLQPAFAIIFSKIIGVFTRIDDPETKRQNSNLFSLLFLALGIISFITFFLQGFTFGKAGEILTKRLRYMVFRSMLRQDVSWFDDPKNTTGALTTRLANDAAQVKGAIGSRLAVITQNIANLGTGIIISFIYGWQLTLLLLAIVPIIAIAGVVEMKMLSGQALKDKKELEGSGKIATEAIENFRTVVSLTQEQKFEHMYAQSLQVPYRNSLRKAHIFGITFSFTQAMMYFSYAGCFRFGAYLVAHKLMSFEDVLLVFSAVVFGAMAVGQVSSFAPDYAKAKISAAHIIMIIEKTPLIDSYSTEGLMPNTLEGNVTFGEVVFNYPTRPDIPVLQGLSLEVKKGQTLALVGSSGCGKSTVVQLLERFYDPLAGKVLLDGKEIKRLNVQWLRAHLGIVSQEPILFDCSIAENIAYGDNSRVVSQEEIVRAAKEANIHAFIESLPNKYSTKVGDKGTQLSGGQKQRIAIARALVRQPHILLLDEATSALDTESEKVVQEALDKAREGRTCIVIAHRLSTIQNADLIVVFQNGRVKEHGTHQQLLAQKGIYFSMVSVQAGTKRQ
Sequence of Mitogen-activated protein kinase 7 (Homo sapiens) (Q13164 whole entry, looked up, the tested form may be a part): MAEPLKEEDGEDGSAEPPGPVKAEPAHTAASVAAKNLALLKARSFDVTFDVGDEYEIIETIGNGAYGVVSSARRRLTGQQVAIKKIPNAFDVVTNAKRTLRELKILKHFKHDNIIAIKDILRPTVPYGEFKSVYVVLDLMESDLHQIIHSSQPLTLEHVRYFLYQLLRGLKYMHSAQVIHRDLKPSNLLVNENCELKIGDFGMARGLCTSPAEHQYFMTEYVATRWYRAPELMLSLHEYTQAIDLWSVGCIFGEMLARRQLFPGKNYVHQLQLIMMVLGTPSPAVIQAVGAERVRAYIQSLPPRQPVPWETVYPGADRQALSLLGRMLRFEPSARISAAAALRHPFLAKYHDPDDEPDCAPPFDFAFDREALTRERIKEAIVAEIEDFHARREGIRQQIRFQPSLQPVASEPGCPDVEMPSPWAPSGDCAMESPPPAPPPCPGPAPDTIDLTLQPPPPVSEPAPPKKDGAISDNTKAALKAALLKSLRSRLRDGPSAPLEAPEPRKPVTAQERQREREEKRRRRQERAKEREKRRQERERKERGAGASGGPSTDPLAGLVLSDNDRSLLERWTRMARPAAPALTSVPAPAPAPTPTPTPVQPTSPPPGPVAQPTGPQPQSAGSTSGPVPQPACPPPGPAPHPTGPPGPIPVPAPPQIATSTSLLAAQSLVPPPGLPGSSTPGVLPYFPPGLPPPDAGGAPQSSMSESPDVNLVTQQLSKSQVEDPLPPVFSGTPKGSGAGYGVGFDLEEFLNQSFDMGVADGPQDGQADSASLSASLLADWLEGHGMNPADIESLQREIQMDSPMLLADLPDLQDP
Sequence of NAD(+) hydrolase SARM1 (Homo sapiens) (Q6SZW1 whole entry, looked up, the tested form may be a part): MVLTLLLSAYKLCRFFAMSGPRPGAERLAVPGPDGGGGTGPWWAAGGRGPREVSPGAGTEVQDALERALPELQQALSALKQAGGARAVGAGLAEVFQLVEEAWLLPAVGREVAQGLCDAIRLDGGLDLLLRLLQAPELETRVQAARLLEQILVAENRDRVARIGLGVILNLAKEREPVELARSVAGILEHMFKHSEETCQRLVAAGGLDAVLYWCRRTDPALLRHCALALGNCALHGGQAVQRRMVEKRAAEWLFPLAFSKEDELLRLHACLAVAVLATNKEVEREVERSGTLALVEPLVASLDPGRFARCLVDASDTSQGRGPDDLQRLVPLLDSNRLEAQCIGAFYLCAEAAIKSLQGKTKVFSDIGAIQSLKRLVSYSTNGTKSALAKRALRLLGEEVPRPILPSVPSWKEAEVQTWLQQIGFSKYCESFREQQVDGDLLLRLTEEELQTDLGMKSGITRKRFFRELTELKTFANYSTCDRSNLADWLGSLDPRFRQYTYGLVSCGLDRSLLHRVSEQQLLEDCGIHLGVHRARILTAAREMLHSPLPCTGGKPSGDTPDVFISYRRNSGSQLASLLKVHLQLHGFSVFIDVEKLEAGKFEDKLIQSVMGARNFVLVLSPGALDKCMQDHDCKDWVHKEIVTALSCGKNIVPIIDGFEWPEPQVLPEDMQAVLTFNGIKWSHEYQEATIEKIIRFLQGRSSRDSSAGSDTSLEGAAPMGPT

A word on the inhibition: it is the change of the read-out against control, counted positive when it falls. Take `C/C(=C\c1ccc(C(=O)O)cc1)c1ccc2c(c1)C(C)(C)CCC2(C)C`: in test [1], the period change was 0.4 h (inactive). Besides, the survival in test [2] was 85.2 (inactive). For the same compound, in test [3], the inhibition was 0% (inactive). Moreover, the cell count is 6410 and 5680 and 8680 in [4] (setting [16]); 6200 and 5870 and 8620 in test [4] (setting [17]). Besides, the compound was classed as inactive in test [5]. Besides, the z-score in [6] was 1.45 (inactive) and 1.6 (inactive).

A word on the remaining activity: it is the signal under treatment as a percentage of the control signal. As to `Cc1ccc([N+](=O)[O-])cc1S(=O)(=O)N(C)C`, the inhibition in test [3] was 0% (inactive). The fluorescence ratio (interference) in [7] was 1 (inactive). Besides, the remaining activity in [8] was 93.4% (inactive). For the same compound, the fold change was 0.957 (inactive) and 0.856 (inactive) in test [4] (setting [18]); 1.62 and 1.47 in [4] (setting [19]). Further, the cell count in test [4] (setting [16]) was 9070 and 7620; in [4] (setting [17]), 9480 and 8900. Also, in test [5], the compound was called inactive. Also, in test [6], the z-score is 0.32 (inactive) and -0.31 (inactive).

One may read the viability as a read-out of living cells in per cent, often relative to untreated cells. For the compound `CN1CCc2cccc3c2[C@H]1Cc1ccc(O)c(O)c1-3`, the fluorescence slope change in test [9] is 65.8% (active). For the same compound, the survival in test [2] is 6.58 (inactive). Besides, in test [10], the parasite load remaining was 7.04% (inactive) and 82% (inactive) and 31.2% (inactive). Moreover, in test [10], the viability is 42.7% and 84.6% and 138%. Further, the remaining activity in [8] was 113% (inactive). For the same compound, the fold change in test [4] (setting [18]) was 0.946 (inactive) and 0.949 (inactive) and 0.917 (inactive); in test [4] (setting [19]), 0.839 and 1.17 and 0.734. Also, the cell count in test [4] (setting [16]) is 7920 and 7790 and 8530; in test [4] (setting [17]), 8370 and 8210 and 9300. Also, the z-score in [11] (setting [20]) is 0.207 (inactive) and -0.194 (inactive); in [11] (setting [21]), 0.641 and 0.16; in test [6], -1.04 (inactive) and -2.25 (inactive). Moreover, the remaining NAD in test [12] is 53 nM (active). For the same compound, the luciferase signal in test [13] was 48 AU (inactive).

On to `Cc1ccc2c(c1)C(=O)C1(O)CCN(c3ccccc3)C1=N2` (stereo not drawn), for which the remaining activity in test [8] is 119% (inactive). Besides, the fold change was 0.944 (inactive) and 1.14 (inactive) and 0.93 (inactive) in test [4] (setting [18]); 1.39 and 0.747 and 0.79 in [4] (setting [19]). The cell count in test [4] (setting [16]) is 2140 and 6710 and 5140; in test [4] (setting [17]), 2270 and 5900 and 5530. In addition, the z-score in test [6] is 0.035 (inactive).

As for `c1ccc(C(NCCNC(c2ccccc2)c2ccccc2)c2ccccc2)cc1`, the inhibition in [3] was -4% (inactive). Besides, in [7], the fluorescence ratio (interference) is 1 (inactive). In addition, the remaining activity in [8] is 112% (inactive). The fold change in [4] (setting [18]) was 0.972 (inactive) and 0.853 (inactive); in test [4] (setting [19]) it was 0.809 and 1.79. The cell count is 5830 and 5710 in [4] (setting [16]); 5990 and 6700 in [4] (setting [17]). In [5], the compound was classed as inactive. Further, the z-score in test [6] is -1.29 (inactive) and -0.705 (inactive).

With `CCCCCCCCc1ccc(-c2ccc(C(=O)O)cc2)cc1`, the inhibition in [3] was 0% (inactive). Also, the fluorescence ratio (interference) in test [7] is 1 (inactive). Besides, the remaining activity in test [8] is 95.4% (inactive). The fold change was 0.939 (inactive) and 0.915 (inactive) in [4] (setting [18]); 0.89 and 1.73 in [4] (setting [19]). Besides, the cell count is 8400 and 8360 in [4] (setting [16]); 8950 and 9140 in test [4] (setting [17]). Also, the call in test [5] was inactive. In addition, the z-score in test [6] was 0.205 (inactive) and -0.145 (inactive).

`COc1ccc2c(c1)c(CC(=O)N1CCOCC1)c(C)n2C(=O)c1ccc(Cl)cc1`: the period change in test [1] was -0.115 h (inactive). Also, in [2], the survival is 105 (inactive). For the same compound, the remaining activity in test [8] is 123% (inactive). Further, the fold fluorescence in test [14] is 2.56 (active). In addition, the values for the z-score in [11] (setting [20]), in test [11] (setting [21]) and in [6] were -0.237 (inactive), -0.286 and -0.295 (inactive), respectively.

As to `Oc1cc2c(c(Cl)c1O)CCNCC2c1ccccc1` (stereo not drawn), the period change in test [1] was 0.11 h (inactive). For the same compound, in test [7], the fluorescence ratio (interference) is 0.6 (active). Besides, the remaining activity in [8] was 120% (inactive). The fold change in test [4] (setting [18]) was 1.3 (inactive) and 0.885 (inactive); in test [4] (setting [19]) it was 0.646 and 0.88. The cell count in test [4] (setting [16]) is 5030 and 5850; in [4] (setting [17]), 3880 and 6610. The outcome in test [5] was inactive. Moreover, the z-score in [6] was 0.1 (inactive) and -0.405 (inactive).

For `Oc1cc2c(cc1O)CN(C(=S)NCCc1ccc(Cl)cc1)CCC2`, the period change in test [1] is 0.035 h (inactive). In addition, in test [3], the inhibition is 0% (inactive). Also, the fluorescence ratio (interference) in [7] was 1 (inactive). In test [8], the remaining activity was 72.4% (inactive). The fold fluorescence in test [14] is 5.63 [at 132.7 µM] (inactive). For the same compound, the outcome in test [5] was inactive. In addition, the z-score in test [6] was -0.99 (inactive) and -1.23 (inactive).

Consider `CN(C)CCCSC(=N)N`, for which the survival in test [2] is 12 (inactive). Besides, the parasite load remaining in test [10] is 63.2% (inactive). The viability in test [10] turned out to be 78.8%. The remaining activity in test [8] was 105% (inactive). Further, the fold change in test [4] (setting [18]) was 0.94 (inactive) and 0.947 (inactive); in test [4] (setting [19]), 0.889 and 0.696. For the same compound, the cell count was 8690 and 7530 in [4] (setting [16]); 9240 and 7950 in [4] (setting [17]). The z-score in test [11] (setting [20]) was 0.388 (inactive); in [11] (setting [21]), -0.104; in [6], -0.34 (inactive).

Take `c1ccc(C(NCc2cccnc2)(c2ccccc2)c2ccccc2)cc1`: the inhibition in [3] was 0% (inactive). In addition, the fluorescence ratio (interference) in test [7] is 1 (inactive). Besides, the remaining activity in test [8] was 95% (inactive). Besides, the fold change was 1.09 (inactive) and 0.901 (inactive) in test [4] (setting [18]); 1.48 and 1.53 in test [4] (setting [19]). Further, the cell count was 7080 and 6130 in test [4] (setting [16]); 6480 and 6800 in [4] (setting [17]). For the same compound, in test [5], the result was inactive. Moreover, the z-score in [6] was -1.03 (inactive) and -0.695 (inactive).

In the case of `CCCn1c(=O)c(C)cn2nc(N)nc12`, the inhibition in test [3] was -2% (inactive). Further, the fluorescence ratio (interference) in test [7] is 1 (inactive). Moreover, the remaining activity in test [8] is 123% (inactive). For the same compound, the fold change in test [4] (setting [18]) is 0.963 (inactive) and 0.912 (inactive); in test [4] (setting [19]) it was 2.19 and 0.621. Besides, the cell count in test [4] (setting [16]) is 10000 and 9600; in test [4] (setting [17]), 10400 and 10500. In test [5], the compound was classed as inactive. Besides, the z-score in test [6] is 0.8 (inactive) and -0.21 (inactive).

For the compound `Brc1c(Br)c(Br)c2n[nH]nc2c1Br`, the parasite load remaining in test [10] was 65.4% (inactive). Also, in [10], the viability was 173%. In test [15], the liver cell % of control is 96.1%. For the same compound, in test [15], the parasite % of control is 91.6% (inactive). Besides, the inhibition in test [3] was -6% (inactive). For the same compound, the fluorescence ratio (interference) in [7] was 1 (inactive). Besides, the remaining activity in [8] is 108% (inactive). The fold change was 1.03 (inactive) and 1.02 (inactive) in [4] (setting [18]); 1.41 and 1.13 in test [4] (setting [19]). Further, the cell count in [4] (setting [16]) is 10300 and 7940; in test [4] (setting [17]), 9970 and 7790. The call in test [5] was inactive. Also, the z-score in test [6] was -0.92 (inactive) and -0.58 (inactive).

For `CC1(C)CCC(C)(C)c2cc(C(=O)Nc3ccc(C(=O)O)cc3)ccc21`, the survival in [2] is 83.8 (inactive). Further, the cell count in test [4] (setting [16]) was 5520 and 7570; in [4] (setting [17]), 5900 and 8080. Further, the z-score in test [6] was 1.25 (inactive).

Source of the values: PubChem BioAssay.
